Test results published in ChEMBL document CHEMBL3988442, “University of Dundee, Small-Polar-MMV Screening Library” (2021).
“And” between values parts separate entries of the source, which are not always exact repeats. Equal values may be shown once. For part of these data: Potency and affinity values are given separately.

Assays:
Design in all cases: scale not given: direction of the effect not stated beside the values
[1] = target: Protein translocase subunit SecA (Escherichia coli (strain K12)) (UniProt P10408); test: Assay to Identify E. coli SecA ATPase Inhibitors; assay type: functional; conditions: 30 µM
Sequence of Protein translocase subunit SecA (Escherichia coli (strain K12)) (P10408 whole entry): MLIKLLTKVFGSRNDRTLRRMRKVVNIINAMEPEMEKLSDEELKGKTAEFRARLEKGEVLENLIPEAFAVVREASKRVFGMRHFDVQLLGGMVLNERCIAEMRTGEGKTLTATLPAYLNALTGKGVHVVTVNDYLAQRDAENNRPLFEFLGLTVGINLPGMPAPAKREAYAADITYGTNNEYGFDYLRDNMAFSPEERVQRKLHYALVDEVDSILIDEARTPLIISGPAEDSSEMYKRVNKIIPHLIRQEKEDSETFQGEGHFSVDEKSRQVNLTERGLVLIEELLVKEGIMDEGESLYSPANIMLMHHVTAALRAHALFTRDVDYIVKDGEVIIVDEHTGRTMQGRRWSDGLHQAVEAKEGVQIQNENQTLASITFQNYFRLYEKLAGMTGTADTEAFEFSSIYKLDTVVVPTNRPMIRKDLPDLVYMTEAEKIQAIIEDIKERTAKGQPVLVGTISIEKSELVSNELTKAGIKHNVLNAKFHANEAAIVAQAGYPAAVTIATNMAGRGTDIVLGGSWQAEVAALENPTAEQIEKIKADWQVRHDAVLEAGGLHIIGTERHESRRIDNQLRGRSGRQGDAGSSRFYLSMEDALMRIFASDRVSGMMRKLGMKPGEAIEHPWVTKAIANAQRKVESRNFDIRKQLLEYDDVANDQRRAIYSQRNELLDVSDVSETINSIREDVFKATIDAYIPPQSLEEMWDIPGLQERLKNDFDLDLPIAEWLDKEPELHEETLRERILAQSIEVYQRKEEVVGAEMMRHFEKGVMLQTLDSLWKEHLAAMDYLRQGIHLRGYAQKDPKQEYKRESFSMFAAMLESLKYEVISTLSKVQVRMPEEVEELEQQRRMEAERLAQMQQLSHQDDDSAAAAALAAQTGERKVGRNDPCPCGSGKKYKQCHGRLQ

[2] = target: T1, Ubiquitin-activating enzyme e1, putative (Leishmania donovani (strain BPK282A1)) (UniProt E9BSI1); test: Leishmania donovani Ubiquitin Activating Enzyme (LdE1); assay type: functional; conditions: 30 µM
T1 sequence (whole entry): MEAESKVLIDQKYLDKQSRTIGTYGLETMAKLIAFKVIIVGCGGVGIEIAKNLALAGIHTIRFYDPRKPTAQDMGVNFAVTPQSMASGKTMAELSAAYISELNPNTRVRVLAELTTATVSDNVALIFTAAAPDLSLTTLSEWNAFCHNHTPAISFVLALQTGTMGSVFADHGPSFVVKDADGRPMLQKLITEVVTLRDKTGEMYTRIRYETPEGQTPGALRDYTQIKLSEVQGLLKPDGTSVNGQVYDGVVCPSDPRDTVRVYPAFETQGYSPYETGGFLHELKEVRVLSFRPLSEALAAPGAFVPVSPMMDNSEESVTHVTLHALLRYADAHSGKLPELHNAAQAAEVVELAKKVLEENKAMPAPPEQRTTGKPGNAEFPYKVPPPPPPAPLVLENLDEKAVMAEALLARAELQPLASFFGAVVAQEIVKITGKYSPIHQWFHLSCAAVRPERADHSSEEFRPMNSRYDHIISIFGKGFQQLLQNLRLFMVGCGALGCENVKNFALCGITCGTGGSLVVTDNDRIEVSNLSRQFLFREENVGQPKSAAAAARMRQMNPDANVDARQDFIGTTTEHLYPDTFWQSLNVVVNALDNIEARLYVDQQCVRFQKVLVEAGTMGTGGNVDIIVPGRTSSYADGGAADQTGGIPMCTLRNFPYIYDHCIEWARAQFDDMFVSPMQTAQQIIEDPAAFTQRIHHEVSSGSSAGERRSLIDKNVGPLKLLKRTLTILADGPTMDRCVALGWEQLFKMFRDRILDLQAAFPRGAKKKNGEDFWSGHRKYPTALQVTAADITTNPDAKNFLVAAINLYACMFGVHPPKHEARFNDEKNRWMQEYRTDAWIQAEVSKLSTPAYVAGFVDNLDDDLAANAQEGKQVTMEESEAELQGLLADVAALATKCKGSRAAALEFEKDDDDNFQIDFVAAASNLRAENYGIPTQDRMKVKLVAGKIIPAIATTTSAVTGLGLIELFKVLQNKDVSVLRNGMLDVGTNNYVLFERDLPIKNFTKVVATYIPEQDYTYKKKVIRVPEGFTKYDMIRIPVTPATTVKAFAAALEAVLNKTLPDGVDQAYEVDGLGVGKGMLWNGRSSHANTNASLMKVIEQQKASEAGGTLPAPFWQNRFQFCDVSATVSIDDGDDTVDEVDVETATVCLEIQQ

[3] = target: AMP-activated protein kinase, AMPK (Homo sapiens) (UniProt P54646+O43741+P54619+Q9UGJ0+Q9Y478+Q13131+Q9UGI9); test: AMP-dependent Kinase enzyme assay. An in vitro enzyme assay that detects ADP turnover that is directly proportional to AMPK activity. This uses naive AMPK that is activated during the assay with MK-8722; assay type: functional; conditions: 30 µM
[4] = target: Sialic acid-binding Ig-like lectin 9 (Homo sapiens) (UniProt Q9Y336); test: Hs-Siglec9 ALPHAscreen SOP 20170721; conditions: 10 µM
Sequence of Sialic acid-binding Ig-like lectin 9 (Homo sapiens) (Q9Y336 whole entry): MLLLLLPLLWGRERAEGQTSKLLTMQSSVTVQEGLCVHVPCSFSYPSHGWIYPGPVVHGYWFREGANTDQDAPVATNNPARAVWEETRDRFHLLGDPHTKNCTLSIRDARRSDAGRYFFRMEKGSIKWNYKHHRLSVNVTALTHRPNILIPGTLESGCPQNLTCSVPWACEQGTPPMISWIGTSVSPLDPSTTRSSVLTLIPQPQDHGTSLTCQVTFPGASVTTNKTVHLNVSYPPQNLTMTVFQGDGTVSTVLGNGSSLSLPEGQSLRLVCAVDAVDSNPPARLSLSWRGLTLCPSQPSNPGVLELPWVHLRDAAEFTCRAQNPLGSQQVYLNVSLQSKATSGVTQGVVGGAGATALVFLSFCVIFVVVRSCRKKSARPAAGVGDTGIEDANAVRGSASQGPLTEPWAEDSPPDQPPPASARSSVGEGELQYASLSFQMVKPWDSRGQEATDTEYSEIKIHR

Trypanosoma cruzi = test: Trypanosoma cruzi phosphomannomutase and mannose-1-phosphate guanylyltransferase assay; assay type: functional; conditions: 10 µM
[5] = target: T2, Arginase-2, mitochondrial (Homo sapiens) (UniProt P78540); test: in vitro enzyme assay to detect the production of urea directly proportional to the activity of Arginase II; assay type: functional; note: in the data most compounds retested in dose-response had high values
T2 sequence (whole entry): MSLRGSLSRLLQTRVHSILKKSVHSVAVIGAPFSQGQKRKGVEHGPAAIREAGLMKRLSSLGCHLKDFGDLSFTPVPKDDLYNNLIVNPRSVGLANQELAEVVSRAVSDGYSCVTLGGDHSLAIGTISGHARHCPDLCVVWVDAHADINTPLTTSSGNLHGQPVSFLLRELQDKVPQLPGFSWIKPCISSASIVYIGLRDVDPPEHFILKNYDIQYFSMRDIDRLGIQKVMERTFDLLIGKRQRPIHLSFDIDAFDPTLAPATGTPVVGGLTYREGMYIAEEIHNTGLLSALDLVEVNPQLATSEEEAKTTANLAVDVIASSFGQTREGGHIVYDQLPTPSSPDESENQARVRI

[6] = target: T3, Proteasome subunit beta (Trypanosoma cruzi) (UniProt O96673); test: Trypanosoma cruzi proteasome chymotrypsin-like activity (TcProtChymo) assay.; note: in the data most compounds retested in dose-response had high values; assay type: functional; conditions: 9.37 µM
T3 sequence (whole entry): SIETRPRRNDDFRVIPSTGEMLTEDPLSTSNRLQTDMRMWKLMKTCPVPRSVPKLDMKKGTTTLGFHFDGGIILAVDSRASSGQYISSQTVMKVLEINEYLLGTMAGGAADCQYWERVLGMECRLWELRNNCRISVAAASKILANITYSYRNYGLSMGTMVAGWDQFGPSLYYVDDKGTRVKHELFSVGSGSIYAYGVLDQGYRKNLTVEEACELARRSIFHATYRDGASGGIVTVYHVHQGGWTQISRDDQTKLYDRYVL

Homo sapiens = organism: Homo sapiens; test: To identify inhibition of the IFN signalling (Jak-Stat) pathway via expression of an eGFP reporter gene under the control of an IFN-stimulated response element (ISRE) containing MxA promoter.; assay type: functional; conditions: 30 µM
[7] = target: T4, Tyrosyl-tRNA synthetase, putative (Trypanosoma cruzi (strain CL Brener)) (UniProt Q4DSP6); test: Trypanosoma cruzi tyrosyl tRNA synthetase (TcYRS) _High Tyrosine SOP; assay type: functional; conditions: 30 µM; note: in the data most compounds retested in dose-response had high values
T4 sequence (whole entry): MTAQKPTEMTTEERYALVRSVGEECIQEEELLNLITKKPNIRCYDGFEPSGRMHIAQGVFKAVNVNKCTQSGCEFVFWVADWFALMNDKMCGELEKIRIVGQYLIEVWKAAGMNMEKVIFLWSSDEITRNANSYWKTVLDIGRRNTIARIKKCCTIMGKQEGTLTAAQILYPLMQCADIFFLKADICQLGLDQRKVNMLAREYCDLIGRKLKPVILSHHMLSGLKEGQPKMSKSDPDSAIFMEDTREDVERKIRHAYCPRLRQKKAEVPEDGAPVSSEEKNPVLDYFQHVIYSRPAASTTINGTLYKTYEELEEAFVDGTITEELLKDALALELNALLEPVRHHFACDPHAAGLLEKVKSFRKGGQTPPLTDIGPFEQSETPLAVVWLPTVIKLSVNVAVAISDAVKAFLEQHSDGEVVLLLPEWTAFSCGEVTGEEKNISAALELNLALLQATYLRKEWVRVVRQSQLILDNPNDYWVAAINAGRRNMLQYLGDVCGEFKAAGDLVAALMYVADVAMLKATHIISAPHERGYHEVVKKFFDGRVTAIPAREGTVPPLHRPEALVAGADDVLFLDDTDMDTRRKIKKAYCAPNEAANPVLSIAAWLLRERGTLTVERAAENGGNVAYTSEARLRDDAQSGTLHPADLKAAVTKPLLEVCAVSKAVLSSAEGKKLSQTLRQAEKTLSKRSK

[8] = target: T4, Tyrosyl-tRNA synthetase, putative (Trypanosoma cruzi (strain CL Brener)); test: Trypanosoma cruzi tyrosyl tRNA synthetase (TcYRS) SOP; assay type: functional; conditions: 30 µM
[9] = target: Chromo domain-containing protein 1 (Saccharomyces cerevisiae (strain ATCC 204508 / S288c) (Baker's yeast)) (UniProt P32657); test: ScCHD-1 Enzyme Inhibition Assay; assay type: functional; conditions: 30 µM; note: in the data most compounds retested in dose-response had high values
Sequence of Chromo domain-containing protein 1 (Saccharomyces cerevisiae (strain ATCC 204508 / S288c) (Baker's yeast)) (P32657 whole entry, the tested form may be a part): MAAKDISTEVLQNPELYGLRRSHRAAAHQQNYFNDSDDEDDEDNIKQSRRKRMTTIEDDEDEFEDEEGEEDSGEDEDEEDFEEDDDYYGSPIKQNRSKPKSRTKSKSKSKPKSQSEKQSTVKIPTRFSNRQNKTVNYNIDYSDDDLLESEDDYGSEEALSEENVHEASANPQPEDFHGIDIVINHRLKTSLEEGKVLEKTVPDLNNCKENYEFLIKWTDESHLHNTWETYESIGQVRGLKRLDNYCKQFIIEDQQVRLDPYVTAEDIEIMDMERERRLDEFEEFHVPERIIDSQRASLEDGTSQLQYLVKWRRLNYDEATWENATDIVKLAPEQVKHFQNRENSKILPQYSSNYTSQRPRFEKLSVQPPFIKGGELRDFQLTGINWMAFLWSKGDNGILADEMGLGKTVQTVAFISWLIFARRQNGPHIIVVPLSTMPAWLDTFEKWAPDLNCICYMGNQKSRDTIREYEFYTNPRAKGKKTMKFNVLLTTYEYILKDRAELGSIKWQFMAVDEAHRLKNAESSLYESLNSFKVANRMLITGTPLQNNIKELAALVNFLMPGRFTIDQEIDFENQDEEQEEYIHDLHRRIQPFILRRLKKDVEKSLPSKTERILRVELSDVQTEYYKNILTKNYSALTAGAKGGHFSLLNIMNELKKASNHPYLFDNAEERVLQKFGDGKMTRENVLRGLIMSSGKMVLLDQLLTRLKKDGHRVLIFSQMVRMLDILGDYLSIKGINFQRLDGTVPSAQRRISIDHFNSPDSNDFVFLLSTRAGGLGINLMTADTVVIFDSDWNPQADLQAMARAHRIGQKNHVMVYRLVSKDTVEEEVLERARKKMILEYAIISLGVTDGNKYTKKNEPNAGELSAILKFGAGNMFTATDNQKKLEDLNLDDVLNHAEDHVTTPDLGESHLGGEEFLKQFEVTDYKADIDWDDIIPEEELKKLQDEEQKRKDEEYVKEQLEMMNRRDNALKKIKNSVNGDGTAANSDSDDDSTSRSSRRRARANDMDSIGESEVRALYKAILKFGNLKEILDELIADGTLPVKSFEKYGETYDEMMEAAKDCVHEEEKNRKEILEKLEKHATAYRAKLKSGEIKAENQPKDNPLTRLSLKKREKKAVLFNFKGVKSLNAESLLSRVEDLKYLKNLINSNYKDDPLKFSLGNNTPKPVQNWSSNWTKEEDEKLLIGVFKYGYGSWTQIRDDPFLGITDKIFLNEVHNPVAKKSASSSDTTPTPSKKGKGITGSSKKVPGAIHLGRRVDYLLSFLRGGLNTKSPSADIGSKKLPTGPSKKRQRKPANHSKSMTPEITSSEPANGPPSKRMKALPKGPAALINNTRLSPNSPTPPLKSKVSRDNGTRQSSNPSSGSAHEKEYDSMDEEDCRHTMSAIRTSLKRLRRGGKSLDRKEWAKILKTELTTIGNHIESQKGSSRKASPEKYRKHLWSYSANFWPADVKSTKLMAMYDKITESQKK

N/A = test: Trypanosoma cruzi proteasome luciferase counter-screen; assay type: functional; conditions: 9.37 µM

Structure (SMILES)	Percent Effect [1] [%]	Percent Effect [2] [%]	Percent Effect [3] [%]	Percent Effect [4] [%]	Percent Effect (Trypanosoma cruzi) [%]	Percent Effect ([5]; 30 µM) [%]	Percent Effect ([5]; 33.3 µM) [%]	Percent Effect [6]	Percent Effect (Homo sapiens) [%]	Percent Effect [7] [%]	Percent Effect [8] [%]	Percent Effect [9] [%]	Percent Effect (N/A)
Cc1ccc(CNC(=O)N(Cc2ccccc2F)C2CC2)cn1	-6.51	2.67	0.556	21.6	-1.27	13.5	-2.6	7.85%	15.6	6.01	8.64	-2.37	–
COc1ccc(-c2nc(CN3CC(n4nc(C)cc4C)C3)no2)cc1	-4.78	-5.2	0.251	-0.396	-6.79	2.7	17.9	14.5%	15.2	2.15	1.24	1.8	–
Cc1cc(C(C)C(=O)N2CCCN(Cc3cscn3)CC2)c(C)o1 (configuration not stated)	-0.889	21.1	-6.33	21.4	1.5	–	-4.98	31.9% and 34.8% and 34.4%	23.1	3.43	17.1	-9.64	4.24% and 9.24%
CNC(=O)c1cnc(/C=C/c2ccc(OC)c(O)c2)s1	-3.24	5.41	32.5	-3.93	-5.27	–	2.08	31.5% and 31.2% and 35.7%	16.4	3.96	6.1	-1.59	10.7% and 15.6%
COc1cccc(C(=O)NCC(O)c2cccs2)c1 (configuration not stated)	-3.69	11	7.67	3.99	6.46	–	0	34.1% and 33.9% and 40.3%	-9.23	7.53	17.5	-3.59	6.45% and 13%
O=C(c1ccc(C2CCCO2)s1)N1Cc2ccccc2C1 (configuration not stated)	-2.89	-2.7	-1.29	1.79	-4.25	–	-2.86	55.5% and 35.5% and 40.2%	-5.94	-2.65	0	2.95	23.5% and 18.5%
Cc1ccc(C)c(C(NC(=O)C2CC2)c2cccnc2)c1 (configuration not stated)	0.279	18.2	-0.34	-7.55	4.24	–	-1.94	32.4% and 20.1% and 20.4%	6.26	4.23	8.97	-10.3	21.2% and 15.5%
Cc1nc(CN2CCCC(N(C)Cc3cscn3)C2)no1 (configuration not stated)	-5.04	5.2	-1.86	-3.2	7.54	–	-6.11	40.2% and 44.8% and 59.4%	17.1	3.81	11.8	-17.6	16.1% and 22%
Cc1ccc(S(=O)(=O)N2CCc3nc(C4CCNCC4)ncc3C2)cc1	-3.69	9.46	-15.7	1.15	2.77	–	-4.41	21.6% and 22.5% and 38.9%	9.56	17.2	24.7	-21.4	8.48% and 9.51%
Cc1ccc(C(=O)Nc2cn[nH]c2)cc1C	0.399	18.4	16.7	3.99	0.188	–	1.15	53% and 40.4% and 50.9%	5.81	11.3	24.4	-9.31	27.1% and 25%
CC(C)c1n[nH]c(C(=O)Nc2cc[nH]n2)c1Br	-6.13	5.06	24.9	3.44	-4.25	–	-3.8	74% and 65.8% and 74.1%	24.7	-0.493	1.27	-0.338	41.2% and 40.1%
O=C(c1cn(-c2ccccc2Cl)nn1)N1CCCSCC1	-4.85	16.2	-2.86	38.1	5.57	–	3.72	49.8% and 55.2% and 47.1%	0.244	2.15	16.1	-4.55	26.3% and 26%
Cn1cccc1C(=O)N1CCC2(CC1)CN(c1cncnc1)C(=O)CO2	-7.32	-189	-15.1	-0.563	-6.69	–	-1.17	51% and 53.6% and 55.8%	18.6	-69.2	-150	-4.5	4.36% and 0.727%
CSC(C)C(=O)NCCCc1cc(N)n(-c2ccccc2)n1 (configuration not stated)	-3.19	-5.48	16.9	-3.4	-2.15	–	-12.3	74.4% and 84.2% and 83.7%	14.8	-1.07	0	-2.72	46.1% and 47.4%
CCOc1cc(/C=C/c2ncc(C(=O)O)s2)ccc1O	-3.57	11.4	44.7	0.0396	-3.38	–	4.95	47.2% and 46.2% and 45.3%	7.54	4.17	7.59	-20.7	10.5% and 16.9%
Cc1cc(S(=O)(=O)Nc2cccc(-n3cccc3)c2)sc1C(=O)O	1.39	0	12.1	7.4	4.99	–	-0.248	36.5% and 37.6% and 37.3%	-6.8	-43	-38.3	32.5	19.1% and 16.4%
